The record followed here is publication PMC7862700, “An all-to-all approach to the identification of sequence-specific readers for epigenetic DNA modifications on cytosine”.

Experiment in all cases: DAPPL (digital affinity profiling via proximity ligation, sequencing); 10 mM Tris-HCl pH 7.5, 50 mM NaCl, 1 mM DTT, 4% glycerol, room temperature, 30 min; GST-TFs on glutathione beads, 16-mer random dsDNA library, 0.1% formaldehyde crosslink after washing; high values mean tight binding
The target of one experiment is T1, FEV (Homo sapiens, UniProt Q99581 1-238).
T1 sequence: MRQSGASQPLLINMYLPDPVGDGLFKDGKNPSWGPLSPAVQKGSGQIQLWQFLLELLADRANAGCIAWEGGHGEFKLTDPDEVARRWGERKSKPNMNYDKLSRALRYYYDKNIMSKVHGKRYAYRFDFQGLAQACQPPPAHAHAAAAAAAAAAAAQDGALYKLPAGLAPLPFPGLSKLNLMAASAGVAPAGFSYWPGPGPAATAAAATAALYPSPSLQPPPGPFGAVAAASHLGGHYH
Conditions: protein: recombinant; tags: N-terminal GST; dsDNA, one strand shown. The essentials: (§1)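 Yeast served to express human transcription factors as GST fusions, which were then captured on glutathione beads and labelled with DNA barcodes. Pooled with a tag-only sample, they were incubated with 200 nmole of a 16-mer random double-stranded DNA library for 30 min at room temperature in Tris/NaCl/DTT/glycerol buffer, washed, crosslinked with 0.1% formaldehyde, ligated by proximity, amplified by PCR and sequenced. Dividing each hexamer's read frequency for a factor by its frequency for the tag-only sample gives the binding signal.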

The target of the next experiment is ETV5 (Homo sapiens, UniProt P41161 1-510). Conditions: protein: recombinant; tags: N-terminal GST; dsDNA, one strand shown. The essentials:
as §1

Another experiment addresses HSF1 (Homo sapiens, UniProt Q00613 1-529). The note with it: protein: recombinant; tags: N-terminal GST; chain copies: 3; dsDNA, one strand shown. A digest of the protocol:
as §1

The target in another experiment is T2, SPIC (Homo sapiens, UniProt Q8N5J4 1-248).
T2 sequence: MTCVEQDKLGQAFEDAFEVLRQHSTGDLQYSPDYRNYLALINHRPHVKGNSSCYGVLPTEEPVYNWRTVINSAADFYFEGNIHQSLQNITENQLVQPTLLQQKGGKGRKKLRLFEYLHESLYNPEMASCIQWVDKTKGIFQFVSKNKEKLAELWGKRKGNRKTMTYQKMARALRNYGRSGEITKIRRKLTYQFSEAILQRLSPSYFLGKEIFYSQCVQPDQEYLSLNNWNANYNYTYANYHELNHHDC
The note with it: protein: recombinant; tags: N-terminal GST; dsDNA, one strand shown. The essentials: as §1

The next experiment has as its target ELF4 (Homo sapiens, UniProt Q99607 1-663). Conditions: protein: recombinant; tags: N-terminal GST; dsDNA, one strand shown. The essentials:
as §1

The next experiment addresses T3, ELK4 (Homo sapiens, UniProt P28324-2 1-405).
T3 sequence: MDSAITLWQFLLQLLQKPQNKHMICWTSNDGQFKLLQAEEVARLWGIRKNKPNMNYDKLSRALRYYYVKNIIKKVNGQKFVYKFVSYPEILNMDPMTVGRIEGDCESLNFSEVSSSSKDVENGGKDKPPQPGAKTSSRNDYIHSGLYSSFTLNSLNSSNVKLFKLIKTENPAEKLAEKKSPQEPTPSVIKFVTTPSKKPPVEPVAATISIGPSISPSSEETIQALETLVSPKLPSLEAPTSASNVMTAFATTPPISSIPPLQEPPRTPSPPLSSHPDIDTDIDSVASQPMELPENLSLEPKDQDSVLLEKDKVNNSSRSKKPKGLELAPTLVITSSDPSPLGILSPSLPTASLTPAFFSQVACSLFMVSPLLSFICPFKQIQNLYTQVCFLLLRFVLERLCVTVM
Conditions: protein: recombinant; tags: N-terminal GST; dsDNA, one strand shown. The essentials: as §1

A further experiment addresses T4, ETV2 (Homo sapiens, UniProt O00321 1-342).
T4 sequence: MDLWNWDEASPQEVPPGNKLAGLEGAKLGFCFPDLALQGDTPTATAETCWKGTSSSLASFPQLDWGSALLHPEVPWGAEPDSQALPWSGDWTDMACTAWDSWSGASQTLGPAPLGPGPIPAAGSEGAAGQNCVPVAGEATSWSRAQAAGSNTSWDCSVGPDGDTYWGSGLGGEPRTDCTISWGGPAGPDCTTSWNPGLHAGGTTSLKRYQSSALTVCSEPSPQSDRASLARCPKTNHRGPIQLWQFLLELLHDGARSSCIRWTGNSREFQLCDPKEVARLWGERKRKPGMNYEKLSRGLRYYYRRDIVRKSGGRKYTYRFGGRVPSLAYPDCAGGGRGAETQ
The note with it: protein: recombinant; tags: N-terminal GST; dsDNA, one strand shown. A digest of the protocol: as §1

The target of the next experiment is T5, ELF3 (Homo sapiens, UniProt P78545 1-371).
T5 sequence: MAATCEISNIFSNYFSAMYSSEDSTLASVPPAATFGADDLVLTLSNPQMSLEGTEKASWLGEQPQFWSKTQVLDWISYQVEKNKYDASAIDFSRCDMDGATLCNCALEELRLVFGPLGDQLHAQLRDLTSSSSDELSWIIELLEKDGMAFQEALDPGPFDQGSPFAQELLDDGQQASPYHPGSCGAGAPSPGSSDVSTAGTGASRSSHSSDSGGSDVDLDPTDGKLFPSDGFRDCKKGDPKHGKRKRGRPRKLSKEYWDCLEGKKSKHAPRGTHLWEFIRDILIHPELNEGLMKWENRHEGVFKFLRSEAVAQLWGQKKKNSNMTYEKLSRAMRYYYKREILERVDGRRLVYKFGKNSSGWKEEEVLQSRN
The note with it: protein: recombinant; tags: N-terminal GST; dsDNA, one strand shown. A digest of the protocol: as §1

The target in a further experiment is CRX (Homo sapiens, UniProt O43186 1-299). The note with it: protein: recombinant; tags: N-terminal GST; dsDNA, one strand shown. The essentials:
as §1

Another experiment has as its target ETV1 (Homo sapiens, UniProt P50549 1-477). The note with it: protein: recombinant; tags: N-terminal GST; dsDNA, one strand shown. A digest of the protocol: as §1
In a further experiment the target is T6, ERF (Homo sapiens, UniProt P50548 1-548).
T6 sequence: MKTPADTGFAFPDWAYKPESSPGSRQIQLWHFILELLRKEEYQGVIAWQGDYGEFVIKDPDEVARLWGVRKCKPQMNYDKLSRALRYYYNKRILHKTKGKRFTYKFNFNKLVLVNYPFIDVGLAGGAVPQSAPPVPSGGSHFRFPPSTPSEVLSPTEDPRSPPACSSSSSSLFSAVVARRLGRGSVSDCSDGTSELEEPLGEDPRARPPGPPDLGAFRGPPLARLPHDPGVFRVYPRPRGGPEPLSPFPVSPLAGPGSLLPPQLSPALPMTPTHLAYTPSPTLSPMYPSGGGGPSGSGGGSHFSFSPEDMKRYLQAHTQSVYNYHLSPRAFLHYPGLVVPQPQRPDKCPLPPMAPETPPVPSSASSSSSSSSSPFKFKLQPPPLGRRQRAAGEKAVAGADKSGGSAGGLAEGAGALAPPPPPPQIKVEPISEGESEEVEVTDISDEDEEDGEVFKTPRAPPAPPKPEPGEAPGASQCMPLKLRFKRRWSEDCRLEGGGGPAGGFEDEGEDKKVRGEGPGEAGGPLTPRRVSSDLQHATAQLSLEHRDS
The note with it: protein: recombinant; tags: N-terminal GST; dsDNA, one strand shown. The essentials: as §1

For the next experiment, the target named is T7, ETV3L (Homo sapiens, UniProt Q6ZN32 1-361).
T7 sequence: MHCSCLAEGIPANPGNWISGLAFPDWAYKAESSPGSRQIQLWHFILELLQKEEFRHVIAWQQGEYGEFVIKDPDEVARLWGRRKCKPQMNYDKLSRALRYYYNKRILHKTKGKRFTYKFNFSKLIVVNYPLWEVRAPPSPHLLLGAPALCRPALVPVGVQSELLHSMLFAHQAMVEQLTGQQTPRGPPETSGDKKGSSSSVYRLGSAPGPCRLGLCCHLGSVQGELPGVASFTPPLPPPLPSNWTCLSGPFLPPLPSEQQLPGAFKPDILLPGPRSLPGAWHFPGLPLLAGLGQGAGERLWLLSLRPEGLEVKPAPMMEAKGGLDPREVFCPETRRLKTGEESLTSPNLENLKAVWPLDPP
Conditions: protein: recombinant; tags: N-terminal GST; dsDNA, one strand shown. A digest of the protocol:
as §1

The next experiment deals with T8, ETS2 (Homo sapiens, UniProt P15036 1-469).
T8 sequence: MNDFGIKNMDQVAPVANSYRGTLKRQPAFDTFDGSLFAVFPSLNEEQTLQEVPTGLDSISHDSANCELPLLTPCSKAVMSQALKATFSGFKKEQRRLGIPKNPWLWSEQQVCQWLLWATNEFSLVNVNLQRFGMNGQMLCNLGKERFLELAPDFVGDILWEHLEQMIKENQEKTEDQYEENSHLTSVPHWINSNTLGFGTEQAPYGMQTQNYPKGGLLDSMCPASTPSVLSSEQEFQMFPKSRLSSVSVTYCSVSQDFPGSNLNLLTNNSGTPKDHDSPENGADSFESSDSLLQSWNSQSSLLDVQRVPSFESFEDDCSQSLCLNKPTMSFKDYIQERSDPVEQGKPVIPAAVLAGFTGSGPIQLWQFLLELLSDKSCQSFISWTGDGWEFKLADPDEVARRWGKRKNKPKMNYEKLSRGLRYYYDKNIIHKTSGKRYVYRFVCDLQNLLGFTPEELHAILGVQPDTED
Conditions: protein: recombinant; tags: N-terminal GST; dsDNA, one strand shown. The essentials: as §1

The target in another experiment is T9, SPDEF (Homo sapiens, UniProt O95238 1-335).
T9 sequence: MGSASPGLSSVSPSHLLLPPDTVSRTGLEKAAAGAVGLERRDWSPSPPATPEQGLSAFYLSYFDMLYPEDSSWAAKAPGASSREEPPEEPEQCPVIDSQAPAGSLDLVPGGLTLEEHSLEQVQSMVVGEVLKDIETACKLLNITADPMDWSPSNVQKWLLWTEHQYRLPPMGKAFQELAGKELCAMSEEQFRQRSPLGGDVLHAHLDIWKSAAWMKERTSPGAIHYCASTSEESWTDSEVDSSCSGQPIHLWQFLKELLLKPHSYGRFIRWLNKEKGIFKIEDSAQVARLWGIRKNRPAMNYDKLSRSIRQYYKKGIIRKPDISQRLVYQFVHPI
The note with it: protein: recombinant; tags: N-terminal GST; dsDNA, one strand shown. A digest of the protocol:
as §1

The target of another experiment is T10, ETV7 (Homo sapiens, UniProt Q9Y603 1-341).
T10 sequence: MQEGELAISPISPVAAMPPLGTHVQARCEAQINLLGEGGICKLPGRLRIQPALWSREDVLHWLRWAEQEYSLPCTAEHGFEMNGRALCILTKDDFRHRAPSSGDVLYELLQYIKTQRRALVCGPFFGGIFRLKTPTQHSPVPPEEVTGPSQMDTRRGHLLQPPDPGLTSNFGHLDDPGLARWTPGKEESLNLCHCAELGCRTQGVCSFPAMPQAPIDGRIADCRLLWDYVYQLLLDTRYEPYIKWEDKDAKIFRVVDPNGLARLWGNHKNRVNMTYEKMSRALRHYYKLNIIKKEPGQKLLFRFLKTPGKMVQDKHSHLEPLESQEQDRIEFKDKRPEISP
Conditions: protein: recombinant; tags: N-terminal GST; dsDNA, one strand shown. The essentials:
as §1

The target of a further experiment is T11, ELF5 (Homo sapiens, UniProt Q9UKW6-2 1-255).
T11 sequence: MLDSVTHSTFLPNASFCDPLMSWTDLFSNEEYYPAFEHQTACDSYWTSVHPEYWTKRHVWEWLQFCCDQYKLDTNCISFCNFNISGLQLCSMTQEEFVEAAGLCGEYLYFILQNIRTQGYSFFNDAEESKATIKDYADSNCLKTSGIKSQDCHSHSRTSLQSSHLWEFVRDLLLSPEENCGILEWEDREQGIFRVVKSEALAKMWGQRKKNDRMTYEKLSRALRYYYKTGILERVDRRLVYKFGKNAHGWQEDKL
Conditions: protein: recombinant; tags: N-terminal GST; dsDNA, one strand shown. The essentials:
as §1

In another experiment the target is T12, ETV3 (Homo sapiens, UniProt P41162-2 1-143).
T12 sequence: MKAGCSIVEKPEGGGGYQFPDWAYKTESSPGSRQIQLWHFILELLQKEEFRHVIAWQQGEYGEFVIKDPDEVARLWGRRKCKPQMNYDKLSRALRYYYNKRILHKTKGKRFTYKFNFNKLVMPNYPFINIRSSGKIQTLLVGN
Conditions: protein: recombinant; tags: N-terminal GST; dsDNA, one strand shown. A digest of the protocol:
as §1

For a further experiment, the target named is ETV6 (Homo sapiens, UniProt P41212 1-452). Conditions: protein: recombinant; tags: N-terminal GST; dsDNA, one strand shown. The essentials:
as §1

Chain of ETV5 (P41161 whole entry): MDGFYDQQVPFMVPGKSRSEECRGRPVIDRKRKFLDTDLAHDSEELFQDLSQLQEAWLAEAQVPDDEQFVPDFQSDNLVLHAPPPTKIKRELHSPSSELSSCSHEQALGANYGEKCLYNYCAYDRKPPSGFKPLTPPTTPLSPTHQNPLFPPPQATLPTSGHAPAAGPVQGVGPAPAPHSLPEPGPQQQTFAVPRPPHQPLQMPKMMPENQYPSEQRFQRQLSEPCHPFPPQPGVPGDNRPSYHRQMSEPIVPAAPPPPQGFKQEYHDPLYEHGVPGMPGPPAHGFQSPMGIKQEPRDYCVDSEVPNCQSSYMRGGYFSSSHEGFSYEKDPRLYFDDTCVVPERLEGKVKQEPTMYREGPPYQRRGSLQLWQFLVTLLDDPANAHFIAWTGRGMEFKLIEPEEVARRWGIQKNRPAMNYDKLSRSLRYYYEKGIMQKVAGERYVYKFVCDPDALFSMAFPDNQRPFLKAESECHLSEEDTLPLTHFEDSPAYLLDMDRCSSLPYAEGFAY
Chain of ELF4 (Q99607 whole entry): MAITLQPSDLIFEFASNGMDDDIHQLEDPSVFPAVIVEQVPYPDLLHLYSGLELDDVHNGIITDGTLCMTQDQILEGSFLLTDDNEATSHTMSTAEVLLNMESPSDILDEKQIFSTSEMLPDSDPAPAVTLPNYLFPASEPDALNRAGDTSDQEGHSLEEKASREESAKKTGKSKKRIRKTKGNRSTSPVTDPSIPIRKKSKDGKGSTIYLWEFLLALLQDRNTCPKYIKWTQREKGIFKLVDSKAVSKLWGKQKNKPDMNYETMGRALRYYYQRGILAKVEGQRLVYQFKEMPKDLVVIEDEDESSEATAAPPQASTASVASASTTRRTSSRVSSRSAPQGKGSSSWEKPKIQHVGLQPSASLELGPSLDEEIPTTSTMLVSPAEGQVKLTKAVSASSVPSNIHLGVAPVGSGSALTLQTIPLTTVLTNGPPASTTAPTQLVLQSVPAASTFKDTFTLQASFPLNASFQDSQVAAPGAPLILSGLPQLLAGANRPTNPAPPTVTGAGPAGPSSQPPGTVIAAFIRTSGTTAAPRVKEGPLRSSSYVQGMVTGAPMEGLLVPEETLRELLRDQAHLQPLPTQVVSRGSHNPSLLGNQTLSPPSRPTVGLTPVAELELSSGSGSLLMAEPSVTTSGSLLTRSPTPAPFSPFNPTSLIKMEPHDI
Chain of ETV6 (P41212 whole entry): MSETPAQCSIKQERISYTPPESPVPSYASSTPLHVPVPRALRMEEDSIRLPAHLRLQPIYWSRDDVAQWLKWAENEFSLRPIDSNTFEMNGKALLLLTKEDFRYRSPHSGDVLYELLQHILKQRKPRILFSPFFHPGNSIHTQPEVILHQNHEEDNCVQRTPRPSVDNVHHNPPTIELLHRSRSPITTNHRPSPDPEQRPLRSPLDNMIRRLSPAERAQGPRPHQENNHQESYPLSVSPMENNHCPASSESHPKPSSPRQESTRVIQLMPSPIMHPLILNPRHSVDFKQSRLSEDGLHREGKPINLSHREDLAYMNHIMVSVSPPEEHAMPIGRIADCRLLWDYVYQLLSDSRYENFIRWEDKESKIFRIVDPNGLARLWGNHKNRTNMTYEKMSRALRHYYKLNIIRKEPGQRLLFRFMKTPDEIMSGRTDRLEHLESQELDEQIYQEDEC
Chain of ETV1 (P50549 whole entry): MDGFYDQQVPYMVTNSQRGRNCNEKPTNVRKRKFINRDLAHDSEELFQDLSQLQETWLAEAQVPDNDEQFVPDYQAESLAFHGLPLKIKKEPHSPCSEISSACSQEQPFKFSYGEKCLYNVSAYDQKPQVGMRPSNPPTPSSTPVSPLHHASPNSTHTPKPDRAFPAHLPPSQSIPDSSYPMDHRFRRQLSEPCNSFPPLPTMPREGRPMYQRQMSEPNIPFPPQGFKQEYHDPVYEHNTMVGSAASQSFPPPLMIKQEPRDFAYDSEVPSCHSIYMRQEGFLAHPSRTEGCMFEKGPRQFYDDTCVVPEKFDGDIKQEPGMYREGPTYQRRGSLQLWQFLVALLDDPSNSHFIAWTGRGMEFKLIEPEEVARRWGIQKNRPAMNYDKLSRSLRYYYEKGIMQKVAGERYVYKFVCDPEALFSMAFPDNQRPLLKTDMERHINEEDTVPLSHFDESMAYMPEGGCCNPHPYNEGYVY
Chain of HSF1 (Q00613 whole entry): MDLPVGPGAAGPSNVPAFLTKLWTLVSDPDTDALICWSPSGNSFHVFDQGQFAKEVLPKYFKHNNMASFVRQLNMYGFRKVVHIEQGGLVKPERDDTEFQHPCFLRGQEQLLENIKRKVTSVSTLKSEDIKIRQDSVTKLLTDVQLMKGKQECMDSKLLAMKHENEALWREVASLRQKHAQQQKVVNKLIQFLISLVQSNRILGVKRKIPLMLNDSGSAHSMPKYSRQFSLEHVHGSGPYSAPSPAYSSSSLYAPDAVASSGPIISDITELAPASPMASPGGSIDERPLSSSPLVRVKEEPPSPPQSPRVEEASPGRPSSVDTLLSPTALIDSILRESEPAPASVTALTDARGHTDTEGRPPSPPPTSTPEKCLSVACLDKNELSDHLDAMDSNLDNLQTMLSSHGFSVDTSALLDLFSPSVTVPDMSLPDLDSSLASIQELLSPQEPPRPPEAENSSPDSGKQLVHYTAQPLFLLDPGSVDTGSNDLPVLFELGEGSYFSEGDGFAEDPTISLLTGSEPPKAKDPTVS
Chain of CRX (O43186 whole entry): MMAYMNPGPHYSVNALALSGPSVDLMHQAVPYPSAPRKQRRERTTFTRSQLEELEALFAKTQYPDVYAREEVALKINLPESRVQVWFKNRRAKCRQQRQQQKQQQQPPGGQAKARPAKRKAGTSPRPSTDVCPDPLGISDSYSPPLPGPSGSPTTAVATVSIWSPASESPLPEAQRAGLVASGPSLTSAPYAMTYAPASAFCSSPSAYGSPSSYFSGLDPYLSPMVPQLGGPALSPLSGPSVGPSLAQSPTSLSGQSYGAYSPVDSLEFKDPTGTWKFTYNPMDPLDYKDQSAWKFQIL

In the case of GTAAAT, the binding signal with FEV was 1.09 fold enrichment (6-mer frequency, TF over GST control); with ETV5 it was 1.13 fold enrichment (6-mer frequency, TF over GST control); with HSF1 it was 1.22 fold enrichment (6-mer frequency, TF over GST control); in the experiment with SPIC it was 1.09 fold enrichment (6-mer frequency, TF over GST control); with ELF4, 1.14 fold enrichment (6-mer frequency, TF over GST control); with ELK4, 1.14 fold enrichment (6-mer frequency, TF over GST control). For the same sequence, the binding signal with ETV2 is 1.06 fold enrichment (6-mer frequency, TF over GST control); in the experiment with ELF3, 1.25 fold enrichment (6-mer frequency, TF over GST control); in the experiment with CRX, 1.32 fold enrichment (6-mer frequency, TF over GST control); in the experiment with ETV1 it was 1.07 fold enrichment (6-mer frequency, TF over GST control); with ERF, 1.18 fold enrichment (6-mer frequency, TF over GST control); in the experiment with ETV3L, 1.23 fold enrichment (6-mer frequency, TF over GST control). Also, the binding signal is 1.18 fold enrichment (6-mer frequency, TF over GST control) with ETS2; 1.13 fold enrichment (6-mer frequency, TF over GST control) in the experiment with SPDEF; 1.2 fold enrichment (6-mer frequency, TF over GST control) in the experiment with ETV7; 1.12 fold enrichment (6-mer frequency, TF over GST control) with ELF5; 1.13 fold enrichment (6-mer frequency, TF over GST control) with ETV3; 1.18 fold enrichment (6-mer frequency, TF over GST control) in the experiment with ETV6.
